Test results reported in the supplement of paper PMC3334620.
The full ranking holds about 33,000 sequences; the median of “E-score (-0.5 to 0.5)” is about -0.012, and the highest 2% start at about 0.29. This is one part of a sample in which the highest values are shown more often than they occur.

Target: T1, Ybr033w (UniProt P38073)
T1 sequence: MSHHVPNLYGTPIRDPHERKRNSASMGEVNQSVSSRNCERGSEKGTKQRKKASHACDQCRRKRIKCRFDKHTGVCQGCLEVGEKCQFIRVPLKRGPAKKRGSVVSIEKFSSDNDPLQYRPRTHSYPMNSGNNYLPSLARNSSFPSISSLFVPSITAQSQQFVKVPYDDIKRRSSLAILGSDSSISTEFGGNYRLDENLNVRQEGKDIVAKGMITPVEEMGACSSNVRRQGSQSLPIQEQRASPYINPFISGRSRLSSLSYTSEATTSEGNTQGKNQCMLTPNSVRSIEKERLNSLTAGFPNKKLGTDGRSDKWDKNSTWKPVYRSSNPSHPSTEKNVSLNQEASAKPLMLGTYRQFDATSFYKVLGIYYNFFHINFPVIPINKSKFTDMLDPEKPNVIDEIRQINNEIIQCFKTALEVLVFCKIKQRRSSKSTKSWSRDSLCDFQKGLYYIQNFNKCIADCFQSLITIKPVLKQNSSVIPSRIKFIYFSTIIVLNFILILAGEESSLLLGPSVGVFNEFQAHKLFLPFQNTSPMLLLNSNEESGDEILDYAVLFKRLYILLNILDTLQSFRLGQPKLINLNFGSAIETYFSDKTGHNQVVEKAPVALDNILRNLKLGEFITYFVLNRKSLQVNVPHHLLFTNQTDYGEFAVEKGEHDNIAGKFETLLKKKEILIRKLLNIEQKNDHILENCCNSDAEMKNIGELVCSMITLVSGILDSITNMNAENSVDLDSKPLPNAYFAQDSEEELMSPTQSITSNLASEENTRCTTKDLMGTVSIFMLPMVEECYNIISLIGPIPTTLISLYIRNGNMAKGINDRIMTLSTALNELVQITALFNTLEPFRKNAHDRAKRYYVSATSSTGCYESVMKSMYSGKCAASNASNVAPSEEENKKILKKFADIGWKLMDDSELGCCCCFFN
Assay: PBM E-score (8-mer binding enrichment) (E-score (-0.5 to 0.5)); higher = stronger / more preferred TF binding
Conditions: protein concentration: 200 nM; construct: GST-full length
Method: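 Universal 'all 10-mer' protein binding microarrays (Agilent AMADID 015681) probed with GST-tagged S. cerevisiae TFs (full-length or DBD) made by in vitro transcription/translation (PURExpress), about 100-200 nM. Bound TF was detected with fluorescent anti-GST. Each ungapped 8-mer (which stands for itself and its reverse complement) is scored by the PBM enrichment score (E-score), a modified Wilcoxon-Mann-Whitney statistic from -0.5 to +0.5, computed with the Universal PBM Analysis Suite. Scale: above 0.35 generally sequence-specific binding.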

Sequence | PBM E-score
CTATTTTA | 0.252
CTTTAAAA | 0.2
ATAGTAAA | 0.277
AAATAGAG | 0.247
CATTAAAG | 0.147
CTTTCTCC | -0.103
ATAATCTC | 0.293
AAAGGAAA | 0.303
AGAAAATC | 0.232
ATGGGGTG | -0.195
TATCACAA | 0.18
ACCGGCCA | -0.314
AAAAACCC | 0.164
TATTCCGA | 0.398
GATCTTGC | 0.0857
AATTAATA | 0.429
ATTTATTG | 0.0954
CCATTAGA | -0.14
TCCAGACA | -0.127
CAAATATA | 0.281
AAAAGTTA | 0.288
CTTCCGAA | 0.208
ATTTACAG | 0.149
CCAGCGAC | -0.116
ACCCTTCA | -0.0354

Sequence | PBM E-score
CGCTCATC | -0.0261
GTCGCGAC | 0.234
GTGTGTGA | 0.0756
AGAACAAT | 0.209
AATACATC | 0.297
TGGAACCA | 0.0554
GAAATACA | 0.14
GCCCATCA | -0.178
TATCCAGA | 0.158
ACATATTA | 0.349
AGGATGAA | 0.187
ACTATTTA | 0.235
GCGAACAA | 0.183
CGTCCACG | -0.133
AGTTGGAA | 0.124
GAGTATCA | 0.0233
CAAGAACC | 0.137
AGGTAGGC | -0.147
AAATTTAC | 0.263
AATTACTC | 0.328
ATTAAAAA | 0.297
ATATTTAC | 0.215
AGGAAATG | 0.146
AGTAGTTC | 0.307
ATGAACAT | 0.217

Sequence | PBM E-score
TAGTTAAA | 0.296
AGTAATTA | 0.232
ATGAGGGG | -0.206
ACTTTAGG | -0.0326
ACCTATGC | -0.0454
GGGATATA | 0.158
GTTAAGTA | 0.113
CGGTGCGC | -0.156
GTGATTTA | 0.295
GGTGCACC | -0.253
AAAATTAG | 0.179
ATAGCGGC | -0.106
GAGCTCAC | -0.27
ATTAGTTG | 0.265
CAGCATAG | -0.0334
GGGGAAAA | 0.208
AATTAACT | 0.219
CGTGGAAA | 0.182
AAACCATG | 0.0309
AAAGCTTG | 0.147
AATTCTGC | 0.0888
TAATCTAA | 0.236
CCTTACCA | -0.00851
CACTTGGG | -0.0516
AGACTGCC | -0.219

Sequence | PBM E-score
AATTTTTA | 0.256
TTTTAAAA | 0.073
GAAAAAAC | 0.265
CATTATCG | 0.0618
AGGCAACT | 0.174
AATCACCA | 0.295
GTGTGTTA | 0.292
TAAATAGA | 0.0889
AAAATGAC | 0.15
CCGGGCAG | -0.122
CTTTAATA | 0.227
AATATTTC | 0.34
AAATAAAT | 0.298
AAAAGTAA | 0.314
TAATCCGA | 0.326
CGATGCGC | 0.0464
AATCAATA | 0.334
ATTCTAGC | 0.0909
ACCTACAG | 0.0954
AAAAAATT | 0.237
ACATGATA | 0.32
AATGATAG | 0.215
GAGAAAAA | 0.155
ATACGTAT | 0.207
AAATATAT | 0.339

Sequence | PBM E-score
ATTAATTG | 0.268
CGATTAAA | 0.174
GCGGATGA | 0.0612
GGGATTGA | -0.148
TTTAAAAA | 0.149
AACCTGGT | 0.0823
AAATATAG | 0.305
TAACCTCA | 0.0768
TGATTAAA | 0.27
GAATAAGC | 0.189
CTTGATCC | 0.0221
AAATAAGG | 0.00755
AAACGTTC | 0.0667
GATTTCAA | 0.174
CTTCTTCC | 0.0741
AAAGATTA | 0.203
TAGTATCA | 0.319
ATCGAATC | 0.0745
AAAGTTAG | 0.297
GTACCGAC | -0.275
CATATAAG | 0.114
CAATACTC | 0.193
AGTAGCTG | 0.0396
ATATTCCA | 0.395
AAATTATT | 0.417

Sequence | PBM E-score
ATTGGTGC | 0.0298
CTTAACAC | 0.112
GCTACAAC | 0.0399
CAAAATAG | 0.0554
AGAATTCC | 0.0767
GAGCTGTA | -0.11
CGAAAATA | 0.23
AATTATTA | 0.359
TAAATTTA | 0.289
TGGGATAA | 0.123
CTTCCGGA | 0.274
ACATAAAT | 0.149
CAGTTATC | -0.0111
AAAAACAT | 0.21
AGTTTATG | 0.2
CAGCGAAC | 0.0498
ATACGCCG | -0.149
GATATATC | 0.226
ACATTCCC | 0.0614
CTGAGCAA | -0.0556
CAGGTAGG | -0.052
AGCACTGC | -0.022
AATATCAA | 0.233
GACTCTAC | -0.261
ATTGTAGA | 0.295

Sequence | PBM E-score
GAGTCGAA | 0.173
CAATATAC | 0.0977
CACCTCTC | -0.283
AAATTTCA | -0.0112
TCTATTAA | 0.292
GTACAGAC | -0.1
AATTACAA | 0.107
AAAAGACA | 0.292
GGAAATTA | 0.264
TGGATAAA | 0.391
ATGATAAA | 0.238
AATCAATT | 0.247
AGAAATTA | 0.352
TATTAAAA | 0.312
AGCGATTG | -0.0938
CAGGGAAC | 0.0159
GATGCATC | 0.0586
CCACTTCA | -0.0798
TATCAATA | 0.257
CATAGCTC | -0.153
GTATTAAC | 0.0593
GATCTAGA | 0.0239
GATTATCC | 0.396
GGCGACCC | -0.301
TAGATAAA | 0.341

Sequence | PBM E-score
AATCTACG | -0.0149
CCTACCAC | -0.155
CGGAACCA | 0.141
CAAGTCGA | -0.0109
ACACTCTA | 0.121
AATCATCA | 0.17
AACATACA | 0.179
CATCGTAC | 0.0156
GCGGAAAC | -0.191
CAAAGTTA | 0.279
AAATGATA | 0.345
ACAAGTAT | 0.249
CCTTTTCC | -0.15
CTATCCAG | 0.062
AAAGTTAA | 0.323
ATTAATTC | 0.291
GATTAACC | 0.195
AAACAAAC | 0.229
GTTTATTA | 0.276
GATATAGC | 0.156
CCGCGCAC | -0.0688
TATATTCA | 0.303
ATTAGATC | 0.0257
ACTTATAC | 0.244
GATATACA | 0.144

Sequence | PBM E-score
GTGATCAC | -0.181
AAATTATG | 0.227
AAATTTGT | 0.303
AAATACTT | 0.34
GTTAACAA | 0.0731
AGGCAGTG | -0.0313
CGGGGCGA | -0.145
AATCTCAA | 0.0508
GGTCCGAA | -0.0173
GCATGATA | 0.109
ATATTTAA | 0.372
ACAGAAAT | 0.137
ACCGCACT | -0.0787
CATATTAG | 0.202
AGCAGGAA | 0.0849
AGACTGCA | -0.156
GAATTATA | 0.307
GGTATACA | 0.00479
GATGTTCC | 0.412
